# Measured values published in PubChem BioAssay (EPA / NIEHS).
# Active and inactive are the calls of the source. The calls were made as follows: active = hit-call score of the fitted dose curve at least 0.9, where 1 is the maximum; inactive = score below 0.9.
# Assay: ATG_EGR_CIS: Attagene CIS-FACTORIAL HepG2 Assay for human Early Growth Response 1 (EGR1) (AID 2282938)
# Conditions: HepG2 Attagene CIS-FACTORIAL EGR reporter mRNA; actives raise or lower the signal
# Description: ATG_CIS is a cell-based, multiplexed-readout assay that uses HepG2, a human liver cell line, with measurements taken at 24 hours after chemical dosing in a 24-well plate.ATG_EGR_CIS is one of 52 assay component(s) measured or calculated from the ATG_CIS assay. It is designed to make measurements of mRNA induction, a form of inducible reporter, as detected with fluorescence intensity signals by Reverse transcription polymerase chain reaction (RT-PCR) and Capillary electrophoresis technology.Data from the assay component ATG_EGR_CIS was analyzed into 1 assay endpoint. This assay endpoint, ATG_EGR_CIS, was analyzed with bidirectional fitting relative to DMSO as the negative control and baseline of activity. Using a type of inducible reporter, measures of mRNA for gain or loss-of-signal activity can be used to understand the reporter gene at the transcription factor-level as they relate to the gene EGR1. Furthermore, this assay endpoint can be referred to as a primary readout, because this assay has produced multiple assay endpoints where this one serves a reporter gene function. To generalize the intended target to other relatable targets, this assay endpoint is annotated to the dna binding intended target family, where the subfamily is zinc finger.
# Human liver HepG2 cells are transiently transfected with multiple reporter transcription units (MRTUs) in 6-well plates using FuGene 6 reagent (Roche; 3 ml FuGene/1 mg DNA). The MRTU constructs are regulated by a cis-regulating element (promoter). […] A major difference between the CIS and TRANS system is that in CIS activities of endogenous TFs are measured, whereas the TRANS assay evaluates changes in activities of exogenous, chimeric NR-Gal4 proteins. […] At the end of 24 hour incubation, total RNA was isolated using TriZol reagent (Invitrogen). The isolated RNA is then reverse-transcribed using oligo(dT) primer and Mo-MLV reverse transcriptase (Invitrogen) with DNAse I (Ambion) treatment for 30 min. The one-tenth of the produced cDNA was amplified by PCR using Taq DNA polymerase (Invitrogen) and two reporter sequence-specific primers. The PCR products were fluorescently labeled by primer extension with 6-arboxyfluorescein (6-FAM) 5'-labeled reporter sequence-specific primer (2 min at 95 C, 20 s at 68 C and 10 min at 72 C) and these products were digested with 5U of HpaI (New England Biolabs) for 2h at 37 C. The fragments were purified using Qiaquick PCR columns (Qiagen), analyzed on an ABI 3130xL genetic analyzer (Applied Biosystems) with peak positions identified by using a set of X-rhodamine (ROX)-labeled MapMarker1000 molecular weight standards (BioVentures). The raw capillary electrophoresis data was processed using Attagraph software (Attagene).
SMILES,outcome,AC50
CCCCOP(=O)(CCCC)OCCCC,inactive,
C=CCN=C=S,inactive,
Cc1cc(C)cc(C)c1,inactive,
CCCCN(CCCC)C(=S)[S-].CCCCN(CCCC)C(=S)[S-].[Ni+2],inactive,
O=S(=O)(c1ccc(Cl)cc1)c1cc(Cl)c(Cl)cc1Cl,inactive,
C[C@H]1C(=O)O[C@@H]2CCN3CC=C(COC(=O)[C@](C)(O)[C@]1(C)O)[C@H]23,inactive,
Cc1cccc(C)c1NC(=O)CN1CCCC1=O,inactive,
CC1(C)COP(Oc2ccccc2)OC1,inactive,
CC(C=O)Cc1ccc2c(c1)OCO2 (stereo not given),inactive,
C[C@]12CC[C@@H](O)C[C@@H]1CC[C@@H]1[C@@H]2CC[C@]2(C)C(=O)CC[C@@H]12,inactive,
CCCCCCCCCCCCCCC(Br)C(=O)O (stereo not given),,146 µM (active)
[Cl][Sn]([c]1ccccc1)([c]1ccccc1)[c]1ccccc1,,0.257 µM (active)
CCOCn1c(-c2ccc(Cl)cc2)c(C#N)c(Br)c1C(F)(F)F,,1.83 µM (active)
Brc1ccc(Br)cc1,inactive,
O=S(=O)(F)C(F)(F)C(F)(F)C(F)(F)C(F)(F)F,inactive,
O=C1C=CC(=O)c2ccccc21,inactive,
N#CCC#N,inactive,
Cc1cc(C(F)(C(F)(F)F)C(F)(F)F)ccc1NC(=O)c1cccc(I)c1C(=O)NC(C)(C)CS(C)(=O)=O,inactive,
N#CCCC(Br)(C#N)CBr (stereo not given),,45.3 µM (active)
COP(=S)(OC)Oc1cc(Cl)c(I)cc1Cl,,41.3 µM (active)

SMILES,outcome,AC50
Oc1cccc(-c2ccccc2)c1,inactive,
O=NN1CCCCCC1,inactive,
CCCCCCCCCCBr,inactive,
CCCCCCCCCCCCCl,inactive,
O=[N+]([O-])c1cc([As](=O)(O)O)ccc1O,inactive,
CC(=O)CN(CC(C)=O)N=O,inactive,
O=S(=O)(C(Cl)(Cl)Cl)C(Cl)(Cl)Cl,,17.3 µM (active)
COC(=O)c1cc(Oc2ccc(Cl)cc2Cl)ccc1[N+](=O)[O-],,27.2 µM (active)
CN(C1CCCCC1)C1CCCCC1,inactive,
O=C(NC(=O)c1c(F)cccc1F)Nc1cc(Cl)c(OC(F)(F)C(F)C(F)(F)F)cc1Cl (stereo not given),inactive,
Cc1cc(Cl)ccc1N,inactive,
N#Cc1ccncc1,inactive,
Oc1c(Cl)cc(Cl)cc1Cl,inactive,
Cc1c([N+](=O)[O-])c(C)c([N+](=O)[O-])c(C(C)(C)C)c1[N+](=O)[O-],inactive,
C#CCO,inactive,
Cc1cc(Cl)ccc1O,inactive,
CC(C)[C@H](C(=O)OC(C#N)c1cccc(Oc2ccccc2)c1)c1ccc(OC(F)F)cc1 (stereo not given in full),inactive,
O=C(CCl)NCO,inactive,
CC(F)(F)CC(F)(F)F,inactive,
COc1nn(C(=O)NS(=O)(=O)c2ccccc2OC(F)(F)F)c(=O)n1C,inactive,
